From PubChem BioAssay AID434931 (National Center for Advancing Translational Sciences (NCATS), 2010)
Records with an inconclusive call do not appear. Calls of active or inactive are those of the source. The call rests on the fitted dose curve; in most records, active means well fitted inhibition curve with a large enough effect; inconclusive means small, poorly fitted or top-dose-only effect, or another doubt; inactive means no such curve, though single readings can be large or run the other way.

The compounds below were run against Neuropeptide S receptor (Homo sapiens) (UniProt Q6W5P4) (assay: Confirmation Concentration-Response Assay for Antagonists of the Neuropeptide S Receptor: Robust Characterization of Calcium Signal Transduction). Conditions: CHO-NPSR cells, NPS-induced calcium fluorescence (FDSS).
From the text: NIH Chemical Genomics Center [NCGC] NIH Molecular Libraries Probe Production centers Network [MLPCN] MLPCN Grant: X01-DA026210-01 Assay Submitter (PI): Heilig, Markus Alexander NCGC Assay Overview: Neuropeptide S receptor (NPSR), previously known as GPR154, is a recently de-orphanized G protein coupled receptor. Its endogenous ligand is the 20 amino acids peptide Neuropeptide S (NPS). […] NPS and its receptor are found in various tissues. Specifically they are highly expressed in brain areas that have been implicated in modulation of arousal, stress and anxiety. Central administration of NPS in mice produces an unusual profile of activity by inducing wakefulness and arousal, while at the same time suppressing anxiety. Therefore, NPSR may represent a novel drug target for the treatment of sleep and anxiety disorders. To identify NPSR antagonists, we developed a cell-based assay with transfected NPS receptor. NPS can stimulate the production of cAMP as well as release intracellular calcium in Chinese hamster ovary cells stably expressing NPS receptor. This change in intracellular calcium can be detected using a calcium indicator dye on a calcium imaging plate reader system (FDSS). This particular assay uses a high density of sampling across concentration-response space to establish more confidence estimates of potency.
NCGC Assay Protocol Summary: A Chinese hamster ovary (CHO) cell line stably expressing the NPS receptor (CHO-NPSR) was obtained from Dr. Heilig lab at NIAAA and maintained in F-12 Kaighn's media (Invitrogen, Carlsbad, CA, 21127) supplemented with 10 % FBS, 100 units/ml penicillin, 100 ug/ml streptomycin and 250 ug/ml geneticin at 37C, 5% CO2 in a humidified atmosphere. Before the assay, aliquots of cells were frozen and stored at -135C. The assay was performed on a FDSS-7000 kinetic plate reader in 1536-well format. For both agonist (1-220s) and antagonist (221-400s) phases, the maximums of kinetic fluorescence responses were converted separately into text files using the instrument's software data export utility. Data for agonist response were normalized to the controls for basal activity (DMSO only) and 100% activation (NPS). […] AC50 values were determined from concentration-response data modeled with the standard Hill equation. NPS 1536-well FDSS assay protocol: (1) Frozen CHO-NPSR cells were thaw, washed once with fresh media and resuspended in F-12 Kaighn's media supplemented with 10 % FBS, 100 units/ml penicillin and 100 ug/ml streptomycin. Cells were plated at 3 ul/well (1200 cells) to black, clear-bottom, tissue-culture treated 1536-well plates, and then cultured at 37C, 5 % CO2 for 16 to 30 hours. (2) Add 3 ul of calcium dye (from High Performance PBX Calcium Assay Kit, BD Biosciences). The calcium dye was prepared according to the manufactory's instruction. (3) Incubation at 37C, 5 % CO2 for 60 to 120 min. (4) Load plates to FDSS-7000. The following steps were performed on FDSS-7000. (5) Record fluorescent background (Ex 480 nm, Em 520-560 nm) for 10 s. (6) Add 23 nl/well of compound in DMSO solution. The final titration for each compound was between 0.6 nM and 46 uM. Record agonist response for 210 s. (7) Add 2 ul of stimulation reagent (1X HBSS buffer, 0.1% BSA, 60 nM NPS). Record antagonist response for 140 s. Keywords: MLSMR, MLPCN, NIH Roadmap, qHTS, NCGC, NPS, Neuropeptide S Antagonists

Sequence of Neuropeptide S receptor (Homo sapiens) (Q6W5P4 whole entry, looked up): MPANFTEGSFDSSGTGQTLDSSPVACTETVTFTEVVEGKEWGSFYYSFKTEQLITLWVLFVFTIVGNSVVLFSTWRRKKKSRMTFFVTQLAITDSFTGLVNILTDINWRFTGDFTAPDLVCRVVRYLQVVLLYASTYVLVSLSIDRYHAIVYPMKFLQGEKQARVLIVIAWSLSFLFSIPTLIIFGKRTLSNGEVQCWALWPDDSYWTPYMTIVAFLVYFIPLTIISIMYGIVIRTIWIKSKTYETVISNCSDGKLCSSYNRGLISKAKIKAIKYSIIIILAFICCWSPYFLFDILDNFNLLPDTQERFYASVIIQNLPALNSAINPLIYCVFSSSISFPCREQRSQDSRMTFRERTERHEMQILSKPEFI

How did the Potency turn out when `S=P(c1ccccc1)(c1ccccc1)c1cnc2ccccn12` was run?
The Potency was 4000 nM (active).

With `Cc1c(P(=S)(c2ccccc2)c2ccccc2)[n+]2ccccc2n1CCCc1ccccc1` as the compound, how does the Potency read?
The Potency was 2 nM (active).

With `Cc1c(P(=S)(c2ccccc2)c2ccccc2)c2ccccc2n1C` as the compound, how does the Potency read?
The Potency was 2830 nM (active).

For `Cc1c(P(=S)(c2ccccc2)c2ccccc2)[n+]2ccccc2n1CCCCCc1ccccc1`, which Potency is on record?
Its Potency is 12.7 nM (active).

For `Cc1c(P(=S)(c2ccccc2)c2ccccc2)[n+]2ccccc2n1Cc1ccccc1`, which Potency is on record?
Its Potency is 31.8 nM (active).

Which Potency does the source give for `C[n+]1cc(P(=S)(c2ccccc2)c2ccccc2)n2ccccc21` here?
The Potency was 2520 nM (active).

With `Cc1c(P(=S)(c2ccccc2)c2ccccc2)[n+]2ccccc2n1C` as the compound, how does the Potency read?
The Potency was 50.4 nM (active).

Which Potency does the source give for `Cc1c(P(=S)(c2ccccc2)c2ccccc2)[n+]2ccccc2n1C/C=C/c1ccccc1` here?
The Potency was 0.938 nM (active).

With `Cc1nc2ccccn2c1P(=S)(c1ccccc1)c1ccccc1` as the compound, how does the Potency read?
Its Potency is 1000 nM (active).

For `Cc1c(P(=S)(c2ccccc2)c2ccccc2)[n+]2ccccc2n1CCCCc1ccccc1`, which Potency is on record?
Its Potency is 1.1 nM (active).

Which Potency does the source give for `Cc1c(P(=S)(c2ccccc2)c2ccccc2)[n+]2ccccc2n1CCc1ccccc1` here?
Its Potency is 71.2 nM (active).
